Measured values taken from PubChem BioAssay (NCATS).
Records with an inconclusive call do not appear. Unmarked numbers belong to inactive results. The call rests on the fitted dose curve; in most records, active means well fitted cell-killing curve with a large enough effect; inconclusive means small, poorly fitted or top-dose-only effect, or effect the other way; inactive means flat fitted curve, though single readings scatter.
On the % scale 0 is the no-effect control and ±100 the full control effect.

Each molecule was assayed on HeLa (assay: Primary qHTS to identify gynecologic anti-cancer compounds using libraries of approved drugs and bioactive compounds (AID 1345084; further: nearly all actives have a fitted effect of over 55% in size)). Details: Gynecologic cancer cell panel viability, ATPlite luminescence, 48 h; series mostly up to 57.5 µM; activity change, negative = cytotoxicity: at the top concentration.
In short: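 48 h compound exposure at 37 C, 5% CO2; five-point qHTS. ATPlite luminescence readout of cell ATP.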
CC(=O)N1CCN([C@H]2CCN(C(=O)N(C)[C@H](C)c3cc(C(F)(F)F)cc(C(F)(F)F)c3)[C@@H](c3ccc(F)cc3C)C2)CC1 was tested, and the “activity change, negative = cytotoxicity” value was 8.46%.
In the case of Nc1ccc(N)c([N+](=O)[O-])c1, the “activity change, negative = cytotoxicity” value was -13.3% [at 116 µM].
For C=C1C(=O)O[C@@H]2C[C@@H](C)[C@]34C[C@]5(C(=O)O[C@H]6CC(C)=C([C@H](C)CCCO)[C@H](OC(=O)C(C)CC)[C@H]65)[C@@H](C(C)=C3C[C@@H]12)[C@H]4OC(C)=O (stereo partly drawn), the “activity change, negative = cytotoxicity” value was -12.1% [at 25.3 µM].
With Fc1ccccc1CNCc1ccc(-c2ccnc3[nH]ccc23)cc1 the “activity change, negative = cytotoxicity” value was -4.98%.
For CCCCc1nc(C)c(CC(=S)N(C)C)c(=O)n1Cc1ccc(-c2ccccc2-c2nn[nH]n2)cc1, the “activity change, negative = cytotoxicity” value was -1.49%.
With Clc1ccccc1CNCC1CCC(CNCc2ccccc2Cl)CC1 (stereo not drawn) the “activity change, negative = cytotoxicity” value was -0.559%.
In the case of CNc1nc(-c2ccc3c(N)n[nH]c3c2)cc(N2CC(C(=O)NC3CCCCC3)CCC2C)n1 (stereo not drawn), the “activity change, negative = cytotoxicity” value was -29.9%.
With CC[C@H]1OC(=O)[C@H](C)[C@@H](O[C@H]2C[C@@](C)(OC)[C@@H](O)[C@H](C)O2)[C@H](C)[C@@H](O[C@@H]2O[C@H](C)C[C@H](N(C)C)[C@H]2O)[C@](C)(O)C[C@@H](C)/C(=N/OCOCCOC)[C@H](C)[C@@H](O)[C@]1(C)O the “activity change, negative = cytotoxicity” value was 19.8%.
With C[C@@H](CN1CCC(n2c(=O)[nH]c3cc(Cl)ccc32)CC1)NC(=O)c1ccc2ccccc2c1 the “activity change, negative = cytotoxicity” value was 2.78%.
CN(C)CC(=O)Nc1ccc2[nH]c(=O)c3ccccc3c2c1 was tested, and the “activity change, negative = cytotoxicity” value was -9.42%.
For C=C1C(=O)O[C@@H]2/C=C(/C)CC3C=C(C[C@H](OC(=O)/C(C)=C\C)[C@@H]12)C(=O)O3 (stereo partly drawn), the “activity change, negative = cytotoxicity” value was -2.97% [at 38.5 µM].
With COc1ccc2c(c1)CN(C(=O)CCN1CCC(Cc3ccccc3)CC1)CCS2 the “activity change, negative = cytotoxicity” value was 0.757% [at 25.3 µM].
In the case of COc1ccc(-c2nc(-c3cc(C(F)(F)F)cc(C(F)(F)F)c3)n(Cc3ccc(C(N)=O)cc3)c2-c2ccc(OC)cc2)cc1, the “activity change, negative = cytotoxicity” value was -20.1%.
For CNc1cc(OC)c(C(=O)N[C@@H]2CCN(Cc3ccccc3)[C@@H]2C)cc1Cl, the “activity change, negative = cytotoxicity” value was 5.13%.
With CCOC(=O)CCC(=O)O[C@H]1[C@H](O[C@@H]2[C@@H](C)[C@H](O[C@H]3C[C@@](C)(OC)[C@@H](O)[C@H](C)O3)[C@@H](C)C(=O)O[C@H](CC)[C@@](C)(O)[C@H](O)[C@@H](C)C(=O)[C@H](C)CC2(C)O)O[C@H](C)C[C@@H]1N(C)C (stereo partly drawn) the “activity change, negative = cytotoxicity” value was 13.9%.
In the case of C=C(C(=O)O)C1CC2=C(C)C(=O)CC2C(C)CC1O (stereo not drawn), the “activity change, negative = cytotoxicity” value was -0.0394%.
For CCC(=O)Nc1cccc(Oc2nc(Nc3ccc(N4CCN(C)CC4)cc3OC)ncc2Cl)c1, the “activity change, negative = cytotoxicity” value was -14.3%.
For Cc1cc(CN)cc(C)c1NC(=O)c1ccc(-c2cc(Cl)ccc2Cl)o1, the “activity change, negative = cytotoxicity” value was -4.78%.
C=C1C(=O)O[C@@H]2C[C@@]3(C)CCC[C@H](C)C3=C[C@H]12 was tested, and the “activity change, negative = cytotoxicity” value was -2.75%.
For C=C1C(=O)O[C@@H]2[C@H]1[C@H](O)C[C@]1(C)[C@@H](O)CC=C(C)[C@@H]21, the “activity change, negative = cytotoxicity” value was 7.88%.
With CC(C)c1ccc(NC(=O)C(c2ccccc2)N(C)C(=O)Cc2c[nH]c3ccccc23)cc1 (stereo not drawn) the “activity change, negative = cytotoxicity” value was -27.2%.
O=C(Nc1cccc(C(F)(F)F)c1)c1ccccc1NCc1ccncc1 was tested, and the “activity change, negative = cytotoxicity” value was -27.5%.
Cc1cc(C)c(NC(=O)N(Cc2ccc3c(c2)Cc2ccccc2-3)C2CCCCCC2)c(C)c1 was tested, and the “activity change, negative = cytotoxicity” value was 13.5%.
CN(Cc1ccc(C(=O)O)cc1)c1ccc(OCc2c(-c3c(Cl)cccc3Cl)noc2C2CC2)nc1C(F)(F)F was tested, and the “activity change, negative = cytotoxicity” value was -0.279%.
In the case of C[N+]1(C)[C@@H]2CC[C@H]1CC(OC(=O)C(O)c1ccccc1)C2 (stereo partly drawn), the “activity change, negative = cytotoxicity” value was 14.9%.
With CC1CCN(c2cc(NC(=O)c3ccccc3)ncn2)CC1 the “activity change, negative = cytotoxicity” value was -23.2%.
CCOc1ccc(-c2nc(-c3cccc4c3CCC4NCCO)no2)cc1OCC (stereo not drawn) was tested, and the “activity change, negative = cytotoxicity” value was 13.9%.
With CCC(=O)c1cc(-c2ccc(Cl)cc2)n(-c2ccc(S(N)(=O)=O)cc2)c1C the “activity change, negative = cytotoxicity” value was -12.1%.
For COc1cc2nc(-c3cc(F)ccc3O)nc(N[C@@H]3CNC[C@H]3C(C)(C)O)c2cc1OC, the “activity change, negative = cytotoxicity” value was 1.48%.
O=C(/C=C/n1cnc(-c2cc(C(F)(F)F)cc(C(F)(F)F)c2)n1)NNc1cnccn1 was tested, and the “activity change, negative = cytotoxicity” value was 1.13%.
With COc1cc(-c2cc(-c3cccc(O)c3)cnc2N)cc(OC)c1OC the “activity change, negative = cytotoxicity” value was -18.5%.
COc1c(N2CC3CCCNC3C2)c(F)cc2c(=O)c(C(=O)O)cn(C3CC3)c12 (stereo not drawn) was tested, and the “activity change, negative = cytotoxicity” value was 9%.
For COc1ccc(-c2c(C)c(C(=O)NN3CCCCC3)nn2-c2ccc(Cl)cc2Cl)cc1, the “activity change, negative = cytotoxicity” value was -3.02%.
